In assay [1] the target is Luciferin 4-monooxygenase (Photinus pyralis) (UniProt P08659). Briefly: qHTS assay to identify small molecule inhibitors of firefly luciferase (AID 1224835). Note: nearly all actives have a fitted effect of over 25% in size. An outline of the steps:
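Biochemical qHTS: compounds run as interplate titrations against purified firefly enzyme, with D-luciferin and ATP each at its KM concentration. Light output recorded by CCD imaging.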
A general note: Quantitative high-throughput screening tests each substance at several concentrations.

Assay [2] in a line: qHTS assay to identify small molecule agonists of the constitutive androstane receptor (CAR) signaling pathway - cell viability counter screen (AID 1224836). Note: nearly all actives have a fitted effect of over 45% in size. An outline of the steps:
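Compound titrations (15 concentrations) went onto HepG2-CYP2B6-hCAR cells 4 h after seeding, alongside PK11195 at a final 0.75 uM; a 23 h, 37 C/5% CO2 incubation preceded CellTiter-Fluor viability measurement.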

Assay [3] can be described thus: qHTS assay to identify small molecule antagonists of the constitutive androstane receptor (CAR) signaling pathway - cell viability counter screen (AID 1224837). Note: nearly all actives have a fitted effect of over 45% in size. An outline of the steps: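 HepG2 cells stably expressing hCAR and a CYP2B6-2.2kb reporter were plated and pre-incubated 4 hr at 37 C/5% CO2, then given compounds at 15 concentrations plus 50 nM CITCO (final). After 23 hr, viability was read by CellTiter-Fluor fluorescence.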

Assay [4] addresses Nuclear receptor subfamily 1 group I member 3 (Homo sapiens) (UniProt Q14994). Briefly: qHTS assay to identify small molecule antagonists of the constitutive androstane receptor (CAR) signaling pathway (AID 1224838). Note: nearly all actives have a fitted effect of over 40% in size. An outline of the steps:
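HepG2 cells stably co-transfected with hCAR and a CYP2B6-2.2kb luciferase reporter were seeded 4 h before compound addition at 15 concentrations. Cells were stimulated with 50 nM CITCO (final) for 24 h at 37 C; luciferase luminescence was then read.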

The target is the same in assay [5]. Briefly: qHTS assay to identify small molecule agonists of the constitutive androstane receptor (CAR) signaling pathway (AID 1224839).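 Note: HepG2 cells stably carrying human CAR and a CYP2B6 luciferase reporter; nearly all actives have a fitted effect of over 15% in size.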 An outline of the steps: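 In this screen, CAR-driven CYP2B6 promoter activity is measured by luminescence in HepG2-CYP2B6-hCAR cells after 24 h with test compounds and 0.75 uM PK11195 (final concentration).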
Assay [6] can be described thus: qHTS assay to identify small molecule antagonists of the estrogen related receptor signaling pathway with the pleiotropic PPARgamma coactivator (PGC) from Tox21 10K library - cell viability counter screen (AID 1224840; active = well fitted cell-killing curve with a large enough effect in the repeat runs, not every such curve was filed as active; note: nearly all actives have a fitted effect of over 40% in size). An outline of the steps: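 PGC/ERR cells were seeded at 2,000 cells/well and left 6 hours at 37 C/5% CO2 before pin-tool addition of compounds in DMSO. After 17.5 hours at 37 C, CellTiter-Fluor was added and fluorescence read 30 minutes later.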

Assay [7] deals with Thyrotropin receptor (Homo sapiens) (UniProt P16473). Put plainly: qHTS assay to identify small molecule agonists of the thyroid stimulating hormone receptor (TSHR) signaling pathway (AID 1224843; calls by dose curve; note: nearly all actives have a fitted effect of over 45% in size; note: potency is the fitted concentration of half-maximal effect). An outline of the steps: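 TSHR-HEK293 cells in agonist mode, 30 min room-temperature step, then cAMP measured by competitive HTRF (cAMP-d2 with anti-cAMP cryptate) after 1 h at room temperature. Tested at 15 concentrations in triplicate.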
Thyrotropin receptor (Homo sapiens), sequence (P16473 whole entry, looked up): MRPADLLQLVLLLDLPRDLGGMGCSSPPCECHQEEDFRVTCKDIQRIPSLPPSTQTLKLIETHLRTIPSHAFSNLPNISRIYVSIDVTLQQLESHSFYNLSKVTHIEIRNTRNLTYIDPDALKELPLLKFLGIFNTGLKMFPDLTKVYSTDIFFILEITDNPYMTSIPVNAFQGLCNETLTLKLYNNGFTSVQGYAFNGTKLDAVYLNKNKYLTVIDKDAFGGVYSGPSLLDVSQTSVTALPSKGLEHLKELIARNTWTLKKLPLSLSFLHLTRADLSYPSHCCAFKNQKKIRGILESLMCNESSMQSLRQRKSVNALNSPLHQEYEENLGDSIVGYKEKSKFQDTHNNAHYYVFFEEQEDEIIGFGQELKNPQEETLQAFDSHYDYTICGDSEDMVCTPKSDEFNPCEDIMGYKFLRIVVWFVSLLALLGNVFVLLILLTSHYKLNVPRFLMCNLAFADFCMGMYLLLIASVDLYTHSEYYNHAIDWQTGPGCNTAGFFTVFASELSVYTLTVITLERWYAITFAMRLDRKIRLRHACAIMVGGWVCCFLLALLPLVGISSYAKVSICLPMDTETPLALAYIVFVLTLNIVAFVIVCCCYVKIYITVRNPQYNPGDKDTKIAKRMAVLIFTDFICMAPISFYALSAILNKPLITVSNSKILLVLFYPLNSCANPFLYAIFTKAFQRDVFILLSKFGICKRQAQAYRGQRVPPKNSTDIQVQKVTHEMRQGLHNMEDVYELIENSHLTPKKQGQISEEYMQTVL

The nature of assay [8]: qHTS assay to identify small molecule agonists of the hypoxia (HIF-1) signaling pathway - cell viability counter screen (AID 1224844; calls by dose curve; note: nearly all actives have a fitted effect of over 50% in size; note: potency is the fitted concentration of half-maximal effect). An outline of the steps: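 HRE-bla ME-180 cells in medium with 0.5% dialyzed FBS were preincubated 5 hrs at 37C, exposed to compounds for 17 hrs, then viability was read as CellTiter-Glo luminescence after 30 min at room temperature, in the reporter wells.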

A short description of assay [9]: qHTS assay to identify small molecule agonists of H2AX (AID 1224845; active = well fitted activation curve with a large enough effect in the signal ratio in the repeat runs, not every such curve was filed as active; the % refers to the signal ratio). An outline of the steps:
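Wild-type CHO-K1 cells, plated overnight, exposed 3hr at 37C to 15 concentrations (0.76% DMSO final). Lysed, then HTRF anti-pH2AX (S139) cryptate and anti-H2AX-d2 antibodies, 24 hr room temperature; 665/620 nm emission read.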

Assay [10] is described as follows: qHTS assay to identify small molecule agonists of the hypoxia (HIF-1) signaling pathway (AID 1224846; active = well fitted activation curve with a large enough effect in the signal ratio in the repeat runs, not every such curve was filed as active; the % refers to the signal ratio). The method in brief: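 HRE-bla ME-180 cells (beta-lactamase reporter under hypoxia response element) were plated at 2,000 cells/well in medium with 0.5% dialyzed FBS, rested 5 hrs, then given compounds in DMSO for 17 hrs at 37C, 5% CO2. Reporter induction was read with CCF4-AM FRET substrate.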

Assay [11] can be described thus: qHTS assay to identify small molecule agonists of H2AX - cell viability counter screen (AID 1224847; calls by dose curve; note: top concentration of the series differs between compounds; nearly all actives have a fitted effect of over 30% in size). An outline of the steps: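 Read-out: CellTiter-Glo luminescence, 30 min RT. Cells: wild-type CHO-K1, 1000/well, 10% FBS, plated overnight at 37C. Treatment: 15 concentrations, 3 hr, 37C, 0.76% DMSO.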
Assay [12] in a line: qHTS RealTime-Glo MT Cell Viability Assay in HepG2 cells - 24 hour (AID 1224867). Note: nearly all actives have a fitted effect of over 50% in size. The method in brief: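 Luminescence read-out: viable HepG2 cells reduce a prosubstrate to a NanoLuc substrate, giving a signal proportional to live cell number. Reads taken at 0, 8, 16, 24, 32 and 40 h of compound exposure at 37 C.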
Assay [13] in a line: qHTS RealTime-Glo MT Cell Viability Assay in HEK293 cells - 32 hour (AID 1224868). Note: top concentration of the series differs between compounds; nearly all actives have a fitted effect of over 50% in size. The method in brief: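 Nonlytic real-time viability readout: viable cells convert prosubstrate to NanoLuc substrate, giving luminescence proportional to live cell number. HEK293, 600 cells/well, compound added after 5 h, continuous culture at 37 C.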
A short description of assay [14]: A CellTox Green Cytotoxicity Assay to monitor cytotoxicity in HEK293 cells - 0 hour (AID 1224869). Note: nearly all actives have a fitted effect of over 50% in size. An outline of the steps: (§1)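 HEK293 cells premixed with CellTox Green dye were seeded at 600 cells/well and left 5 h at 37 C/5% CO2 before pin transfer of 23 nL compound in DMSO. Fluorescence from dye bound to dead-cell DNA was read during 40 h treatment.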
Assay [15] is described as follows: qHTS RealTime-Glo MT Cell Viability Assay in HepG2 cells - 40 hour (AID 1224870). Note: nearly all actives have a fitted effect of over 50% in size. An outline of the steps:
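HepG2 cells (600/well) mixed with RealTime-Glo MT reagent, settled 5 h at 37 C/5% CO2 before compound addition. Nonlytic NanoLuc luminescence from viable-cell prosubstrate reduction read repeatedly during 40 h treatment at 37 C.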

A short description of assay [16]: A CellTox Green Cytotoxicity Assay to monitor cytotoxicity in HEK293 cells - 40 hour (AID 1224871). Note: nearly all actives have a fitted effect of over 45% in size. An outline of the steps:
as §1

The nature of assay [17]: qHTS assay to identify small molecule antagonists of the estrogen related receptor signaling pathway with the pleiotropic PPARgamma coactivator (PGC) from Tox21 10K library (AID 1224841; call rule not given here; note: potency is the fitted concentration of half-maximal effect). An outline of the steps: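 PGC/ERR reporter cells were seeded at 2,000 cells/well and held 6 hours at 37 C/5% CO2 before pin-tool addition of compounds in DMSO. After 18 hours at 37 C, One-Glo was added and luminescence read after 30 minutes at room temperature.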

A short description of assay [18]: qHTS assay to identify small molecule agonists of the estrogen related receptor signaling pathway with the pleiotropic PPARgamma coactivator (PGC) from Tox21 10K library (AID 1224842). Note: nearly all actives have a fitted effect of over 15% in size. An outline of the steps:
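PGC/ERR reporter cell line, 2,000 cells per well, incubated 6 h at 37 C before 23 nL compound in DMSO was added. After 18 h at 37 C, One-Glo luminescence read following 30 min at room temperature.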

Assay [19] can be described thus: qHTS assay to identify small molecule agonists of the estrogen related receptor (ERR) signaling pathway from Tox21 library (AID 1224849; calls by dose curve; note: nearly all actives have a fitted effect of over 15% in size). The settings on record: ERR reporter cell line, ONE-Glo luciferase, 18 h; at 92.4 µM (top of the series) unless noted. The method in brief:
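ERR reporter cell line (NTP) seeded, rested 6 h at 37 C/5% CO2, then pinned with Tox21 compounds in DMSO. After 18 h at 37 C, ONE-Glo luciferase luminescence was read following 30 min at room temperature.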

Assay [20] in a line: qHTS assay to identify small molecule antagonists of the estrogen related receptor (ERR) signaling pathway from Tox21 library (AID 1224848). Note: nearly all actives have a fitted effect of over 50% in size. An outline of the steps:
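ERR reporter cell line (from NTP) seeded 2,000 cells/well, rested 6 h at 37 C/5% CO2, then pin-dosed with compounds in DMSO. After 18 h at 37 C, ONE-Glo added; luminescence read after 30 min at room temperature.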

A number with no mark means an inactive call. Records with an inconclusive call do not appear. Active and inactive are the calls of the source. Unless noted, calls come from the whole dose curve; as a rule, active = well fitted curve in the direction sought with a large enough effect in the repeat runs; inconclusive = weak or mixed curves; inactive = no such curve, though single readings can be large; an effect the other way counts as inactive or inconclusive.
% is set by controls: 0 for no effect and ±100 for the full control effect.

Luciferin 4-monooxygenase (Photinus pyralis), sequence (P08659 whole entry, looked up): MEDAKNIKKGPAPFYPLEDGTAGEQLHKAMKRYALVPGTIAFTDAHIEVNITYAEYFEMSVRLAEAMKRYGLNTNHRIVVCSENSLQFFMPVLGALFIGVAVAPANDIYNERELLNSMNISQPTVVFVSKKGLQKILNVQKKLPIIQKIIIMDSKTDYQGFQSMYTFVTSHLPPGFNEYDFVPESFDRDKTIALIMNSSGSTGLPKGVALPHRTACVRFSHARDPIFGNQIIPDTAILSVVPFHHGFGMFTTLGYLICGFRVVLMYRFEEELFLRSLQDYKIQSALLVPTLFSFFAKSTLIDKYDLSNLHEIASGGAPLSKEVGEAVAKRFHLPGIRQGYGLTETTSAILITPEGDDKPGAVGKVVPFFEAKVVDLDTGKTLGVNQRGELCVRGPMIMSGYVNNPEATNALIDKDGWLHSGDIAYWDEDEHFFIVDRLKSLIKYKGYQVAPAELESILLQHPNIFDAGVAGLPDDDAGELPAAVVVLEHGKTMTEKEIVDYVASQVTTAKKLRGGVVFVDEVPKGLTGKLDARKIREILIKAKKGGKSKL
Nuclear receptor subfamily 1 group I member 3 (Homo sapiens), sequence (Q14994 whole entry, looked up): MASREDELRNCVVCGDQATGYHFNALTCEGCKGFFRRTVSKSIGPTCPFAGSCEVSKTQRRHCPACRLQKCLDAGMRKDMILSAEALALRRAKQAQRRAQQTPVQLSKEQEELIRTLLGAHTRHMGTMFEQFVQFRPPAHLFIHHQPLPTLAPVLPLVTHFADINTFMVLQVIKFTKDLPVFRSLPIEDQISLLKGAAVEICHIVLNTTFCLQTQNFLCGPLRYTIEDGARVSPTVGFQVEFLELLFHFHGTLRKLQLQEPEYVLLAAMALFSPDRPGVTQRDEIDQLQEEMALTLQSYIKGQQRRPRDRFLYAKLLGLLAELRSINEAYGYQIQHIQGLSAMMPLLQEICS

Consider `CC(C)[N+](=O)[O-]`, for which the Potency result in assay [1], in assay [2], in [3], in assay [4], in assay [5] and in assay [6] was “inactive” each time. For the same molecule, the Potency entry in assay [7], in [8], in assay [9], in assay [11], in [12] and in [13] was “inactive” each time. Also, the Potency result in assay [14], in assay [15] and in assay [16] was “inactive” throughout. In assay [10], the molecule was called inactive.

As for `ClCC(Cl)Cl`, the Potency result in assay [1], in [2], in assay [3], in assay [4], in [5] and in assay [6] was “inactive” each time. For the same molecule, the Potency result in assay [7], in [8], in assay [9], in assay [11], in [12] and in assay [13] was “inactive” in each case. Moreover, the Potency entry in assay [14] and in [15] was “inactive” each time. For the same molecule, in [10], the result was inactive.

With `CC(Oc1ccc(Oc2ncc(C(F)(F)F)cc2Cl)cc1)C(=O)O` (stereo unspecified), the Potency entry in [1], in [2], in assay [3], in assay [4], in assay [5] and in assay [6] was “inactive” each time. For the same molecule, the Potency entry in assay [7], in assay [9], in assay [11], in assay [12], in assay [13] and in assay [14] was “inactive” in each case. The Potency entry in assay [15] was “inactive”. Moreover, the Potency was 27.3 µM (active) in [17] and 15.5 µM (active) in assay [8]. For the same molecule, in assay [18], the outcome was inactive. Further, the activity change, positive = activation in assay [19] was -29.5%.

Consider `Cc1nnc2n1-c1sc(CCC(=O)N3CCOCC3)cc1C(c1ccccc1Cl)=NC2`, for which the Potency entry in assay [1], in assay [2], in [3], in assay [4], in assay [5] and in assay [6] was “inactive” each time. The Potency entry in [17], in assay [7], in [8], in assay [9], in assay [11] and in assay [20] was “inactive” throughout. The Potency result in assay [12], in assay [13], in assay [14], in assay [15] and in assay [16] was “inactive” in each case. The result in [18] and in assay [10] was inactive. Moreover, the activity change, positive = activation in assay [19] is 1.19% [at 42.5 µM].

With `CC(C=O)Cc1ccc2c(c1)OCO2` (stereo unspecified), the Potency entry in [1], in assay [2], in assay [3], in [4], in assay [5] and in [6] was “inactive” throughout. For the same molecule, the Potency entry in [7], in assay [8], in assay [9], in [11], in [12] and in [13] was “inactive” in each case. Besides, the Potency entry in [14], in assay [15] and in [16] was “inactive” throughout. For the same molecule, the molecule was classed as inactive in [10].

For the molecule `CNCC(=O)c1ccc(O)c(O)c1`, the Potency result in assay [1], in assay [2], in assay [3], in assay [4], in [5] and in assay [6] was “inactive” throughout. Moreover, the Potency result in [8], in [11], in assay [12], in assay [13], in assay [14] and in assay [15] was “inactive” in each case. In addition, the Potency entry in assay [16] is “inactive”. The Potency in assay [7] was 2.37 µM (active). Further, in [10], the outcome was inactive.

For `CCN(Cc1ccc(Cl)nc1)/C(=C/[N+](=O)[O-])NC`, the Potency result in assay [1], in [2], in assay [3], in assay [4], in assay [5] and in [6] was “inactive” throughout. Also, the Potency result in assay [7], in [8], in assay [11], in assay [12], in assay [14] and in assay [15] was “inactive” in each case. In [16], the Potency entry was “inactive”. Moreover, the molecule was classed as inactive in assay [10].

Regarding `O=C(O)c1cccc(Cl)c1`, the Potency entry in assay [1], in assay [2], in assay [3], in assay [4], in assay [5] and in assay [6] was “inactive” in each case. The Potency entry in assay [7], in [8], in [11], in assay [12], in assay [13] and in [14] was “inactive” in each case. In addition, the Potency entry in assay [15] and in assay [16] was “inactive” in each case. In addition, the molecule was called inactive in assay [10].

Consider `CC(C(O)c1ccccc1)N(C)C/C=C/c1ccccc1` (stereo unspecified), for which the Potency result in assay [1], in assay [2], in assay [3], in assay [4], in assay [5] and in assay [6] was “inactive” in each case. The Potency entry in [8], in assay [9], in assay [12], in assay [14], in assay [15] and in assay [16] was “inactive” throughout. The call in [10] was inactive.

The values above are taken from PubChem BioAssay (Tox21).
